Here are results for 30 compounds from PubChem BioAssay (EPA / NIEHS).

Values joined by “and” are separate entries in the source; they are usually repeats but may differ in a detail not shown here. Equal entries are not always repeated. Active and inactive are the calls of the source. The calls were made as follows: active = hit-call score of the fitted dose curve at least 0.9, where 1 is the maximum; inactive = score below 0.9. Peptide text beside a SMILES is read from it.

Assay [1] has as its target Nuclear respiratory factor 1 (Homo sapiens) (UniProt Q16656). The assay can be described thus: ATG_NRF1_CIS: Attagene CIS-FACTORIAL HepG2 Assay for human Nuclear Respiratory Factor 1 (NRF1) Orphan Gene (AID 2282987). Conditions: HepG2 NRF1 cis-element reporter, Attagene multiplex; actives raise or lower the signal. The gist of the method: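 Human hepatoma HepG2 cells carrying transfected promoter-regulated reporter units were incubated with test chemicals for 24 h. Reporter transcripts were measured by RT-PCR plus capillary electrophoresis, and endpoints derived by bidirectional fitting with DMSO as baseline.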

Assay [2] in a line: ATG_NFI_CIS: Attagene CIS-FACTORIAL HepG2 Assay for human Nuclear Factor I (NFI) (AID 2282989). Conditions: HepG2 cis-regulatory reporter, NFI response element transcription; actives raise or lower the signal. The gist of the method: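 Read-out: reporter mRNA via RT-PCR plus capillary electrophoresis with fluorescence detection. Transiently transfected HepG2 (endogenous TF activity on cis promoters), 24 h compound exposure; gain or loss of signal fitted against DMSO.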

The target of assay [3] is Myc proto-oncogene protein (Homo sapiens) (UniProt P01106). Kind of assay: ATG_Myc_CIS: Attagene CIS-FACTORIAL HepG2 Assay for human Myelocytomatosis (Myc) Proto-Oncogene Transcription Factor (AID 2282990). Conditions: HepG2, Attagene cis-reporter transcription factor activity; actives raise or lower the signal. The gist of the method: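 Transiently transfected HepG2 cells bearing cis-promoter reporter units for endogenous transcription factors; 24 h exposure. Reporter mRNA measured by RT-PCR, 6-FAM primer extension, HpaI cut and capillary electrophoresis; bidirectional fit relative to DMSO.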

Assay [4] in a line: ATG_NRF2_ARE_CIS: Attagene CIS-FACTORIAL HepG2 Assay for human Nuclear Factor Erythroid 2 Related Factor 2 (NFR2) response to Antioxidant Response Elements (ARE) (AID 2282992).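 As to AC50: reporter mRNA level measured by RT-PCR and capillary electrophoresis fluorescence.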 Conditions: HepG2 Attagene ARE/NRF2 reporter, transcription factor activity; actives raise or lower the signal. The gist of the method:
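HepG2 cells transiently transfected with multiplexed cis-element reporter constructs, 24 h after chemical dosing; reporter mRNA quantified by RT-PCR, fluorescent primer extension, HpaI digestion and capillary electrophoresis. Bidirectional fit relative to DMSO.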

A short description of assay [5]: ATG_Oct_MLP_CIS: Attagene CIS-FACTORIAL HepG2 Assay for human Octamer-Binding Transcription Factor (Oct) (AID 2282993). Conditions: HepG2 Attagene cis-factorial Oct reporter, mRNA; actives raise or lower the signal. A digest of the protocol:
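Read-out: reporter mRNA via RT-PCR plus capillary electrophoresis of 6-FAM-labelled fragments. Transiently transfected HepG2, 24 h exposure, endogenous TF activity on cis elements. Gain or loss of signal fitted relative to DMSO.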

The target of assay [6] is Cellular tumor antigen p53 (Homo sapiens) (UniProt P04637). Kind of assay: ATG_p53_CIS: Attagene CIS-FACTORIAL HepG2 Assay for human p53 Transcription Factor (AID 2282994). Conditions: HepG2 p53 cis-element reporter, Attagene mRNA; actives raise or lower the signal. A digest of the protocol:
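HepG2 cells transiently transfected with cis-regulated multiple reporter transcription units, dosed 24 h. Reporter mRNA measured by RT-PCR, 6-FAM primer extension, HpaI digestion and capillary electrophoresis; bidirectional fit relative to DMSO.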

Assay [7] can be described thus: BSK_3C_uPAR: BioMAP Diversity Plus: 3C Assay for Urokinase-type plasminogen activator receptor (uPAR) Biomarker Activity (AID 2282998). Conditions: BioMAP 3C HUVEC, uPAR biomarker ELISA; actives raise or lower the signal. A digest of the protocol:
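HUVEC primary cells; 24 h post-dose; uPAR by ELISA; gain or loss of signal fitted bidirectionally vs DMSO baseline.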
A general note: In an ELISA, binding on a coated surface is turned into a signal by an enzyme label.

Assay [8] in a line: BSK_3C_VCAM1: BioMAP Diversity Plus: 3C Assay for Vascular cell adhesion molecule 1 (VCAM1) Biomarker Activity (AID 2282999). Conditions: BioMAP 3C HUVEC, VCAM1 ELISA, cytokine-stimulated; actives raise or lower the signal. A digest of the protocol: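 Human umbilical vein endothelial cells (3C system), biomarker read by ELISA 24 h after dosing; bidirectional fit against DMSO baseline. Cytotoxicity tracked by SRB total-protein staining in parallel cultures at biomarker time.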

Assay [9] in a line: BSK_3C_TissueFactor: BioMAP Diversity Plus: 3C Assay for Tissue Factor Biomarker Activity (AID 2282997). Conditions: BioMAP 3C HUVEC, tissue factor biomarker readout; actives raise or lower the signal. A digest of the protocol:
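Dosing of human umbilical vein endothelial cells preceded a 24 h incubation. Tissue Factor was then read by ELISA, with increases and decreases both scored relative to DMSO controls.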

Assay [10] can be described thus: ATG_NF_kB_CIS: Attagene CIS-FACTORIAL HepG2 Assay for human Nuclear Factor Kappa B (NF-kB) (AID 2282991). Conditions: HepG2 Attagene cis-factorial NF-kB reporter mRNA; actives raise or lower the signal. The gist of the method:
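Multiplexed cis-reporter assay in transiently transfected HepG2. 24 h treatment; RNA isolated, RT-PCR, labelled fragments resolved by CE. DMSO baseline.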

Sequence of Myc proto-oncogene protein (Homo sapiens) (P01106 whole entry, looked up): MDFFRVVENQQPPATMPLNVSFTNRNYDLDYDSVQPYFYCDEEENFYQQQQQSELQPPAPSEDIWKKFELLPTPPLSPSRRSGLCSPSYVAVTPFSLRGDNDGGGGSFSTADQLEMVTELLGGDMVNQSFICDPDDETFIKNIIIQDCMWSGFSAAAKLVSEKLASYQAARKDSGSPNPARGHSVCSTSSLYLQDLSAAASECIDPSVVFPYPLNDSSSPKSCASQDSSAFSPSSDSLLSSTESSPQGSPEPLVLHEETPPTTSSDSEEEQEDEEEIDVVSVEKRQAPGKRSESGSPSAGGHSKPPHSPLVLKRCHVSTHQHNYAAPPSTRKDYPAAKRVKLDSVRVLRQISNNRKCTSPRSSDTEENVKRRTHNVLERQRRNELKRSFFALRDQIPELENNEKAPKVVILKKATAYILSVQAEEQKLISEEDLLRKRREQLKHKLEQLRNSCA
Sequence of Cellular tumor antigen p53 (Homo sapiens) (P04637 whole entry, looked up): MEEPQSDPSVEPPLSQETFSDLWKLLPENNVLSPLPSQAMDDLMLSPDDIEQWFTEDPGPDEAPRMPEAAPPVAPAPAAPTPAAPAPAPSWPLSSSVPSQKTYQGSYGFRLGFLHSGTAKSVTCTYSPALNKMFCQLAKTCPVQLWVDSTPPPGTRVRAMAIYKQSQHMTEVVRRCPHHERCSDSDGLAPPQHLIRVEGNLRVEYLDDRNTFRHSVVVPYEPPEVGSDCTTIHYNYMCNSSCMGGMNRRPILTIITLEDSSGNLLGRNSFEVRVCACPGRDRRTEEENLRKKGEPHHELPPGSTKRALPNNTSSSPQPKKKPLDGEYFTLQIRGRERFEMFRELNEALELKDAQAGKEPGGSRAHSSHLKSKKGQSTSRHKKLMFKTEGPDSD
Sequence of Nuclear respiratory factor 1 (Homo sapiens) (Q16656 whole entry, looked up): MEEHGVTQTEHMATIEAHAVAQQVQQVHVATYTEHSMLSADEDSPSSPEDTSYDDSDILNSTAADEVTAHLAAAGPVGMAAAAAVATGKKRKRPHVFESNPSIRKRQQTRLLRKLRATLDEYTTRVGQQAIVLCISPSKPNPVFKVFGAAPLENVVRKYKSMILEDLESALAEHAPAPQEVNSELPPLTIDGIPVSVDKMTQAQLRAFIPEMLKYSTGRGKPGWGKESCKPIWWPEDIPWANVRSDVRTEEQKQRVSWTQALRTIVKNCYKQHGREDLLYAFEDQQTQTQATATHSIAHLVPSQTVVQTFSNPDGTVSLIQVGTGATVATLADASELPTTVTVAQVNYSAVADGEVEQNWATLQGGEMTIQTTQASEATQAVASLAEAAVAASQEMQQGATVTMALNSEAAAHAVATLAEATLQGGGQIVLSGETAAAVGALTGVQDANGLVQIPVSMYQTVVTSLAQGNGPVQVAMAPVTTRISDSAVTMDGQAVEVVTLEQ

As for `CCCCNS(=O)(=O)c1ccc(C)cc1`, the result in assay [1], in assay [2], in assay [3], in assay [4], in [5] and in assay [6] was inactive.
A word on the AC50: it is the concentration giving half of the maximal activity seen. Turning to `Oc1ccc(-c2ccccc2)c(Cl)c1`, the compound was called inactive in assay [1], in assay [3] and in assay [6]. Besides, the AC50 in assay [2] is 33.4 µM (active); in [4], 22.7 µM (active); in assay [5], 52.3 µM (active).
Regarding `CC1OC(=O)C(C)OC1=O` (centres undefined), the compound was called inactive in assay [1], in assay [2], in assay [3] and in assay [5].
As for `Cc1ccc([N+](=O)[O-])cc1N`, the call in [1], in assay [2], in assay [3], in [4], in [5] and in assay [6] was inactive. The result in assay [7] and in assay [8] was inactive.
On to `C=CC(=O)OCC(C)OCC(C)OCC(C)OC(=O)C=C` (centres undefined), for which the call in [1], in assay [2] and in assay [3] was inactive. Also, the AC50 in assay [4] was 25.6 µM (active); in assay [5] it was 29.5 µM (active); in assay [6], 145 µM (active); in [7], 24.6 µM (active); in [8], 12.1 µM (active).
`O=S(=O)(O)c1ccc(N=Nc2c(O)ccc3ccccc23)cc1`: the compound was classed as inactive in assay [1], in assay [2], in [3], in assay [5] and in assay [6]. For the same compound, the AC50 in assay [4] is 34.1 µM (active).
With `O=C(Oc1ccccc1)c1ccccc1C(=O)Oc1ccccc1`, the result in [1], in assay [2], in assay [3], in [5], in [6] and in [9] was inactive. The outcome in [7] and in assay [8] was inactive. In assay [4], the AC50 is 30.7 µM (active).
Turning to `CCCCCCCO`, the result in assay [1], in [2], in assay [3], in assay [4], in assay [5] and in [7] was inactive. Further, the result in [8] was inactive.
With `CCOC(=O)C1=NN(c2ccc(Cl)cc2Cl)C(C)(C(=O)OCC)C1` (centres undefined), the outcome in assay [1], in assay [2], in assay [3], in assay [5], in assay [7] and in [8] was inactive.
Consider `C=CC(C)(CCC=C(C)C)OC(=O)C=Cc1ccccc1` (centres undefined), for which the compound was called inactive in assay [1], in assay [2], in assay [3], in assay [5] and in [6]. Moreover, the AC50 in assay [4] was 32.9 µM (active).
Regarding `O=C(O)CCCC(=O)O`, the compound was classed as inactive in [1], in assay [2], in [3], in assay [4], in assay [5] and in assay [6].
For `CCNc1nc(NC(C)(C)C)nc(OC)n1`, the call in [1], in [2], in assay [3], in assay [4], in [5] and in assay [6] was inactive. Besides, the result in assay [7] and in assay [8] was inactive.
For the compound `COc1cc(C)ccc1O`, the call in assay [1], in assay [3], in [5] and in assay [6] was inactive. The AC50 in assay [4] is 17.4 µM (active).
Take `[Cl][Eu]([Cl])[Cl]`: the result in [1], in assay [3], in [10], in [4], in [5] and in assay [6] was inactive.
As for `c1ccc2cnccc2c1`, the compound was called inactive in [1], in assay [3], in assay [10], in [4], in assay [5] and in assay [6].
Regarding `COC(=O)[C@H](Cc1ccccc1)NC(=O)[C@@H](N)CC(=O)O` (H-Asp-Phe-OMe), the compound was classed as inactive in assay [1], in assay [3], in [10], in [4], in assay [5] and in assay [6].
As to `c1ccc(-c2nc3ccccc3[nH]2)cc1`, the compound was called inactive in [1], in assay [10], in assay [4], in [5] and in [6]. Further, the AC50 in assay [3] is 26.1 µM (active).
For the compound `CCCCC1CCC(=O)O1` (centres undefined), the compound was called inactive in assay [1], in assay [3], in [10], in [5] and in [6].
On to `C=CC(C)(O)CC/C=C(\C)CC` (centres undefined), for which the compound was called inactive in assay [1], in assay [3], in [10], in [4], in [5] and in assay [6].
`C=C(C)C(=O)OCCOC(=O)C(=C)C`: the compound was classed as inactive in [1], in assay [3], in assay [10] and in [5].
In the case of `C=CC(=O)OCCCCCCCCCC`, the compound was called inactive in [1], in assay [3], in assay [10], in [5] and in assay [6]. In addition, the AC50 in assay [4] was 94.5 µM (active).
`c1ccc2sc(SSN3CCOCC3)nc2c1`: the AC50 in [1] was 100 µM (active); in [3], 76.3 µM (active); in assay [5], 100 µM (active); in assay [9], 9.51 µM (active); in assay [7], 4.34 µM (active); in assay [8], 8.13 µM (active). Moreover, the compound was called inactive in [10].
In the case of `COc1ccc(C(=O)/C(Br)=C\C(=O)O)cc1`, the result in [1], in [3] and in [6] was inactive. Also, the AC50 in [10] was 13 µM (active); in assay [4] it was 2.53 µM (active); in [5] it was 49.4 µM (active); in assay [7], 29.7 µM (active) and 31.7 µM (active); in assay [8], 14.2 µM (active) and 20 µM (active).
For `C=C(C)[C@@H]1CC=C(C)CC1`, the outcome in assay [1], in assay [3], in assay [4], in [5] and in assay [6] was inactive.
As for `CCC(C)C(=O)OCCc1ccccc1` (centres undefined), the compound was called inactive in [1], in assay [3], in assay [5] and in assay [6].
For the compound `O=C(OCc1ccccc1)c1ccc(O)cc1`, the compound was classed as inactive in assay [1], in [3] and in assay [6]. The AC50 in [4] was 64.4 µM (active); in assay [5], 125 µM (active).
On to `C=C[Si](OCCOC)(OCCOC)OCCOC`, for which the compound was classed as inactive in assay [1], in assay [3], in [4], in [5] and in assay [6].
For `CCc1cccc(CC)c1`, the compound was classed as inactive in assay [1], in assay [3], in [10], in assay [4], in assay [5] and in [6].
Take `CCCCCCCCCCCCCc1ccccc1`: the compound was called inactive in assay [1], in assay [3], in [10], in assay [4] and in [5].
Consider `CCOC(=O)c1ccccc1C`, for which the compound was called inactive in assay [1], in assay [3], in [10] and in assay [5].
